Screens deposited in PubChem BioAssay by National Center for Advancing Translational Sciences (NCATS).
This is a sample that favours compounds with a hit; in the whole collection about 2.4% have one here.
Cruzain inh noDet: blocks cruzain activity in detergent-free assay; Potency, µM, without a hit: max response, negative = inhibition, actives largely listed as inhibitors; 200,000 tested, 2.3% active; purified cruzain, Z-FR-AMC fluorescence, no detergent;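 also: plate controls were enzyme without inhibitor for no effect and buffer without enzyme for full effect; nearly all actives have a fitted effect of over 40% in size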
Target sequence (P25779 123-467 limits assumed): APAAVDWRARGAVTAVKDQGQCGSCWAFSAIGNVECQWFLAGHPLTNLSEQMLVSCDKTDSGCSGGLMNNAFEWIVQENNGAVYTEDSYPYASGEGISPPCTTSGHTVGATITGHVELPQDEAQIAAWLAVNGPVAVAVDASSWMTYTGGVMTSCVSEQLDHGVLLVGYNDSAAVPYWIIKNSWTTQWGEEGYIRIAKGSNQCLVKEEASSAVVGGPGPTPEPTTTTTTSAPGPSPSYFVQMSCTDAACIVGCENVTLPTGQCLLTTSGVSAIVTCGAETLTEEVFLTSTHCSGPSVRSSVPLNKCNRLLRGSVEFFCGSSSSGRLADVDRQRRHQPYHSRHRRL
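Detergent-free condition (0.00005% Triton X-100) in acetate buffer pH 5.5 with DTT. 1.5 nM enzyme and compound were pre-mixed 15 min, then 2 uM Z-FR-AMC substrate added; reaction progress from fluorescence change between first and third reads (60 s).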
Cruzain inh Det: inhibitors of Trypanosoma cruzi cruzain with detergent | Potency, µM, for inactives: max response, negative = inhibition, usual class: inhibitors | 200,000 tested, 0.43% active | AID 1478 | purified cruzain, Z-FR-AMC fluorescence, 0.01% Triton;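 also: plate controls were neutral wells for no effect and buffer without enzyme for full effect; nearly all actives have a fitted effect of over 40% in size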
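Read-out: AMC fluorescence (360 nm excitation, 450 nm emission), four reads over 2 min, first-to-third difference used. Conditions: cruzain 1.5 nM, Z-FR-AMC 2 uM, pH 5.5 acetate, 5 mM DTT, 0.01% Triton X-100.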
* marks the source's active call; other numbers are inactive results; ? = inconclusive. Calls follow the shape of the dose curve; as a rule, active = well fitted curve in the direction sought with a large enough effect; inconclusive = small, poorly fitted or top-dose-only effect, or another doubt; inactive = no such curve, though single readings can be large; an effect the other way counts as inactive or inconclusive. Potency is read from the fitted curve at half-maximal effect.

SMILES | Cruzain inh noDet | Cruzain inh Det
Cc1ccc(C2C(C=Nc3c(C)n(C)n(-c4ccccc4)c3=O)=C(c3ccccc3)Oc3ccccc32)cc1 (stereo not given) | 7.9µM* | -3%
CC(C)(C)C(=O)NCCc1nc2ccccc2n1CCCCOc1ccccc1 | 3% | -4%
Cc1cc(=O)n(Cc2ccc(Br)cc2F)c2c1c(C)nn2-c1ccccc1 | -10% | -1%
O=C(Nc1nc2ccc(SC(F)F)cc2s1)c1ccc2c(c1)S(=O)(=O)c1ccccc1C2=O | 5µM* | -5%
O=C(Nc1cccc(F)c1)c1ccc(-c2ccccc2)s1 | ? | -4%
Nc1ncnc2c1ncn2[C@@H]1O[C@H](C(=O)NC2CC2)[C@H](O)[C@H]1O | 9% | -5%
CCc1cccc(Nc2ncnc3onc(-c4ccc(F)cc4)c23)c1 | 2% | -10%
COC(=O)c1ccc(NC(=O)CC2C(=O)N(c3ccccc3)C(=O)N2C2CCCC2)cc1 (stereo not given) | -9% | 0%
CCOC(=O)c1c(-c2ccc(C)cc2)csc1NC(=S)NC(=O)c1ccccc1 | 25µM* | 1%
Cc1cc(=O)oc2cc(OCC(=O)NCCc3nc4ccccc4[nH]3)ccc12 | 2.5µM* | 13µM*
O=C(NCC(c1ccc2c(c1)OCO2)N1CCOCC1)c1ccc(F)cc1 (stereo not given) | 1% | 0%
O=C(Cn1c(=O)nc(-c2ccccc2F)c2cc(Cl)ccc21)NCCCc1ccccc1 | 1% | -8%
O=C1c2ccccc2-c2cc([N+](=O)[O-])c([N+](=O)[O-])cc21 | -13% | -4%
Cc1ccc(S(=O)(=O)N2CCCC(c3nc4c(nnn4Cc4ccc(OC(F)(F)F)cc4)c(=O)[nH]3)C2)cc1 (stereo not given) | -3% | -1%
O=c1oc2c(CN3CCOCC3)c(O)c(Cl)cc2c2c1CCC2 | ? | 25µM*
O=C(CSc1nc2ccccc2c(=O)n1Cc1ccco1)NCc1ccco1 | -27% | -6%
CC1CN(c2oc(Cc3cccc4ccccc34)nc2C#N)CC(C)O1 (stereo not given) | ? | -5%
CCCCCN1C(C(=O)c2ccccc2)=C(NC(=O)c2ccccc2Cl)c2ccccc2S1(=O)=O | 10µM* | -5%
CCCCCNCCCCC | -2% | 2%
CN(C)c1ccc(Sc2nnc(NC(=O)Nc3ccc(Cl)cc3Cl)s2)cc1 | 10µM* | -4%
N#Cc1c(/N=C/c2cc3ccccc3s2)sc2c1CCC2 | 13µM* | -5%
CCCCN(CCCNC(=O)CN1N=C(c2ccc(C)cc2)CCC1=O)c1ccccc1 | ? | -1%
CC(=O)c1c(N2CCN(Cc3ccccc3)CC2)[nH]c(-c2ccccc2)nc1=S | 10µM* | -11%
Cc1sc2nc(SCC(=O)NCc3ccco3)n(-c3ccccc3)c(=O)c2c1C | -10% | 3%
CCc1ccc(NC(=O)CSc2nc3cc(C(=O)OC)ccc3c(=O)n2Cc2ccco2)cc1 | 5µM* | 1%
SMILES | Cruzain inh noDet | Cruzain inh Det
Cc1onc(-c2ccc(Br)cc2)c1C(=O)Nc1ccc(Br)cc1F | -27% | 0%
C[C@@](Br)(C(=O)O)[C@H](Br)C(=O)O | -6% | 3%
O=c1[nH]c(/C=C/c2ccccc2[N+](=O)[O-])nc2ccccc12 | 0% | -4%
Cc1cccc(-n2c(O)c(C=Nc3ccc(O)cc3)c3ccccc3c2=O)n1 | ? | -11%
COc1ccc(/C=N/NC(=S)Nc2ccccc2)cc1COc1ccc(F)cc1F | 7.9µM* | -5%
COc1nc(N(c2ccccc2)c2ccccc2)nc(-n2ccnc2)n1 | -9% | 0%
COc1ccc(Cl)cc1NC(=O)C/C(C)=N/NC(=O)CC#N | -5% | -5%
Cc1ccc(Nc2nc(-c3sc(NC(=O)c4cccc(Cl)c4)nc3C)cs2)cc1 | 4µM* | 6%
O=C(CSc1nc2c([nH]c3ccccc32)c(=O)n1-c1ccccc1)Nc1ccc2c(c1)OCCO2 | 25µM* | -5%
CCOc1ccc(C(=O)c2c(N)c(-c3nc(-c4ccc5c(c4)OCO5)cs3)c3ccccn23)cc1 | -19% | -2%
COc1cc2c(cc1OC)[C@]13CC[N@+]4(C)CC5=CCO[C@H]6CC(=O)N2[C@@H]1C6[C@@H]5C[C@]34O (stereo not given in full) | -4% | 2%
O=C1c2ccccc2C(=O)N1Cc1ccc2c(c1)OCO2 | -10% | -2%
COC(=O)C(Cc1ccccc1)NC(=O)C(CC(C)C)NC(=O)OC(C)(C)C (stereo not given) | 32µM* | 16µM*
Nc1ccc(Sc2cc(Cl)nc(N)n2)cc1 | 13µM* | 6%
O=S(=O)(Cc1ccccc1)N1CCn2c(nc3ccccc32)C1 | -20% | 2%
Cc1cc(C(=O)NCc2ccccc2)c2c(C)nn(-c3cccc(Cl)c3C)c2n1 | 3% | -2%
O=C(CNC(=O)C(c1ccccc1)c1ccccc1)OCC(=O)c1cccs1 | 13µM* | 20µM*
N=C1CCC[C@@H]1C(=S)SCCC(N)=O | 2% | 4%
COc1ccccc1CNc1ccnc(-c2ccccc2C(F)(F)F)n1 | 9% | -10%
COc1cccc(-c2cc(C(=O)Nc3cc(Cl)ccc3O)on2)c1 | -29% | -4%
O=c1oc2ccccc2cc1-c1csc(Nc2nc3ccc(F)cc3s2)n1 | 6% | -6%
Cc1ccc(N2CCN(Cc3nnc(-c4ccc5c(c4)OCO5)o3)CC2)c(C)c1 | 10% | 0%
Cc1ccc(-n2nnnc2SCC(=O)c2cc(C)n(CC3CCCO3)c2C)cc1 (stereo not given) | 12% | -1%
CN(C)S(=O)(=O)c1cccc(NC(=O)COC(=O)c2cc(-c3cccc(Br)c3)nc3ccccc23)c1 | 10µM* | -1%
CCOc1cccc(CNC(=O)c2ccc(N3CCCC3)c(NC(=O)NCc3ccc(F)cc3)c2)c1 | 4% | -1%
SMILES | Cruzain inh noDet | Cruzain inh Det
Cc1cc(C(=O)CSc2nnc(-c3cccc(F)c3)n2N)c(C)n1Cc1ccc2c(c1)OCO2 | 20µM* | 0%
O=C(Nc1ccc(Cl)cc1C(F)(F)F)c1cc(S(=O)(=O)NCc2ccccc2)ccc1F | -5% | 1%
c1cncc(CSc2ncnc3nc[nH]c23)c1 | -2% | -1%
COc1ccc(CNC(=O)CCCN2C(=O)CSc3c2c(C)nn3-c2ccccc2)c(OC)c1 | ? | -5%
COCC(=O)N1CCC2(CCCN(Cc3ccccc3OC)C2)CC1 | 1% | 4%
CC(=O)NCCC(=O)Nc1cccc(S(=O)(=O)N(C)c2ccccc2)c1 | -4% | 1%
O=C(CSc1n[nH]c(-c2ccccc2)n1)NCCc1ccccc1 | -12% | 2%
CC(=O)c1c(C)[nH]c(C(=O)OCC(=O)Nc2cc(S(=O)(=O)N3CCCC3)ccc2Cl)c1C | -2% | -5%
COc1ccc2c(CC(=O)Nc3ccc(C)cc3)coc2c1 | -14% | -8%
COc1ccc(NC(=O)CN(c2ccc([N+](=O)[O-])cc2)S(=O)(=O)c2ccccc2)c(OC)c1 | -5% | -4%
O=C(NC1CCCCC1)c1cc2c(Cl)nc3ccccc3c2s1 | 1% | 2%
CCC(C)c1ccc(OCC(=O)Nc2ccc3[nH]c(=O)[nH]c3c2)cc1 (stereo not given) | 25µM* | -2%
N#Cc1c(NC(=O)Cn2cnc3ccccc3c2=O)oc(-c2ccccc2)c1-c1ccccc1 | 25µM* | 1%
COc1cc(/C=N/Nc2ccccc2)ccc1OC(=O)c1cccs1 | 13µM* | -3%
O=C(Nc1nc(-c2ccccc2)c(-c2ccccc2)s1)c1ccc(S(=O)(=O)N2CCCCC2)cc1 | 4µM* | 1%
